Screens (PubChem BioAssay)
Rows were chosen to be rich in hits. Some 0.64% of all compounds tested hit in one or more screens of this group.
EPAC1 antagonist: qHTS for Antagonist of cAMP-regulated guanine nucleotide exchange factor 3 (EPAC1): primary screen; Rap guanine nucleotide exchange factor 3 (Homo sapiens), O95398; EPAC1 GEF assay, Rap1b-BODIPY-GDP exchange fluorescence; Potency, µM (titrated, usually from 115 µM), for inactives: top-dose activity change, negative = inhibition, actives largely listed as inhibitors; hit rate 0.14% among 360,000;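 note: potency is the fitted concentration of half-maximal effect; plate controls were vehicle for no effect and positive control for full effect; nearly all actives have a fitted effect of over 50% in size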
IL2 activator: qHTS of IL-2 Activators. IL-2 activation reporter assay, cell-based qHTS; stimulated with anti-CD3/CD4/CD28 beads; in transgenic mouse T cells. activation, % (series mostly up to about 46 µM). hit rate 0.065% among 360,000; in the data active = activation above about 50%; inconclusive = mostly about 30% to 49%; note: 0% is about no effect
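EGFP and DsRed fluorescence is measured by plate cytometry in unstimulated transgenic mouse T cells exposed to compound for 60 minutes, then stimulated 18 hours at 37 degrees C with anti-CD3/anti-CD4 beads plus anti-CD28.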
EPAC2 antagonist: qHTS for Antagonist of cAMP-regulated guanine nucleotide exchange factor 2 (EPAC2): primary screen. EPAC2 GEF exchange of Rap1B-BODIPY-GDP, fluorescence. Potency, µM (titrated, usually from 114 µM), for the others: at the top dose activity, negative = inhibition, most hits filed as inhibitors. hit rate 0.18% among 360,000. AID 720708, 2013; note: potency is the fitted concentration of half-maximal effect; % is set by controls: 0 for no effect and ±100 for the full control effect; nearly all actives have a fitted effect of over 45% in size
Target sequence (Q8WZA2 whole entry, looked up): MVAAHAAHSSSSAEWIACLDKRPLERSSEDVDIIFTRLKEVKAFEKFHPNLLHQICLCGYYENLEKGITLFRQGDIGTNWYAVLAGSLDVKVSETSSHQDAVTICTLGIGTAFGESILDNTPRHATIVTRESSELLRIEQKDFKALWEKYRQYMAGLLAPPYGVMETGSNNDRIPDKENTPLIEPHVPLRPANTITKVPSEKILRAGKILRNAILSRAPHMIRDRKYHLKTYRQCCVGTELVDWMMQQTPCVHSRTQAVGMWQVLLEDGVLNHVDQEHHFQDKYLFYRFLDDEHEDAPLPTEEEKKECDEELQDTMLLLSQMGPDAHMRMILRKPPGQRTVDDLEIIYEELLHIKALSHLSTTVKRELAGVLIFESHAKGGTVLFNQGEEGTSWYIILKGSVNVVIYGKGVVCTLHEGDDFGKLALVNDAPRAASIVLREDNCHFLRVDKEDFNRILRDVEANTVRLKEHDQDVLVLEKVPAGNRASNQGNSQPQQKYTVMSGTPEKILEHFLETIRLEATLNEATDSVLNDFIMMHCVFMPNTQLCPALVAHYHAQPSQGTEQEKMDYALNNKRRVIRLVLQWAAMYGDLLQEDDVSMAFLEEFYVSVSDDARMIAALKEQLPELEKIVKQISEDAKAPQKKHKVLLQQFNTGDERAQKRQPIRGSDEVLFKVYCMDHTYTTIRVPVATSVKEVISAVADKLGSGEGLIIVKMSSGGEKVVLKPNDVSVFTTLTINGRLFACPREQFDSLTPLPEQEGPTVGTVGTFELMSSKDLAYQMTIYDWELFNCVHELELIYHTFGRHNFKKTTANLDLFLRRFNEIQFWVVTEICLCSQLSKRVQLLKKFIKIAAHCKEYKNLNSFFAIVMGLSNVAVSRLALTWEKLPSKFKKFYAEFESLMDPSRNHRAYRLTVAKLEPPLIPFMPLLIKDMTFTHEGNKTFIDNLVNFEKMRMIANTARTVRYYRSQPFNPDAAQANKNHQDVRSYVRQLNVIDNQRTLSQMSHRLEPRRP
PKM2 act: qHTS Assay for Activators of Human Muscle isoform 2 Pyruvate Kinase. Pyruvate kinase PKM (Homo sapiens), P14618. purified PKM2, Kinase-Glo ATP luminescence, activation; response scale: 0% is enzyme alone, no compound. Potency, µM (doses to about 57.5 µM), for the others: at the highest dose activation, most hits filed as activators. hit rate 0.34% among 260,000. AID 1631, 2009; note: potency is the fitted concentration of half-maximal effect; % is set by controls: 0 for no effect and ±100 for the full control effect; nearly all actives have a fitted effect of over 55% in size
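hPK-M2, >95% pure; 0.1 mM ADP / 0.5 mM PEP final; imidazole pH7.2 buffer w/ 7 mM MgCl2, 50 mM KCl; 1 h RT; Kinase-Glo lum. Intermediate enzyme activity for dual inhibitor/activator qHTS.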
EPAC2 agonist: qHTS for Agonist of cAMP-regulated guanine nucleotide exchange factor 4 (EPAC2): primary screen | Potency, µM (top dose mostly 154 µM), without a hit: top-dose activation, most hits filed as activators | EPAC2 activation, biochemical qHTS; response scale: 100% = 6.5 mM cAMP response | AID 720711, 2013 | Rap guanine nucleotide exchange factor 4 (Homo sapiens), Q8WZA2 | hit rate 0.079% among 360,000; note: potency is the fitted concentration of half-maximal effect; nearly all actives have a fitted effect of over 50% in size
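Fluorescence exchange assay: 100 nM EPAC2 with 250 nM RAP1B-BODIPY-GDP and 50 uM GDP; compounds tested as a concentration-titration series (qHTS). Loss of Rap1-bound BODIPY-GDP fluorescence read at 480/540 nm; data normalized to 6.5 mM cAMP.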
EPAC1 agonist: qHTS for Agonist of cAMP-regulated guanine nucleotide exchange factor 3 (EPAC1): primary screen; Rap guanine nucleotide exchange factor 3 (Homo sapiens), O95398; EPAC1 agonist qHTS, biochemical assay; response scale: 100% = response to 6.5 mM cAMP; Potency, µM (highest dose often 154 µM), without a hit: top-dose activation, actives largely listed as activators; hit rate 0.073% among 360,000; AID 720707, 2013; note: potency is the fitted concentration of half-maximal effect; nearly all actives have a fitted effect of over 60% in size
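Compounds were pinned as a concentration titration into mixtures of EPAC1 (100 nM), BODIPY-GDP-loaded Rap1B (250 nM) and GDP (50 uM). After 5 min at room temperature, fluorescence was followed for 30 min; activity was scaled to 6.5 mM cAMP.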
Starred values were filed as active, the others as inactive; ? = inconclusive; . = no result given; [ ] = remark or other dose. Unless noted, calls come from the whole dose curve; as a rule, active = well fitted curve in the direction sought with a large enough effect; inconclusive = small, poorly fitted or top-dose-only effect, or another doubt; inactive = no such curve, though single readings can be large; an effect the other way counts as inactive or inconclusive.

SMILES	EPAC1 antagonist	IL2 activator	EPAC2 antagonist	PKM2 act	EPAC2 agonist	EPAC1 agonist
CC(C)N1CCc2c(sc(NC(=O)c3ccc(S(=O)(=O)N4CCc5ccccc54)cc3)c2C(N)=O)C1	?	-0.2	44.7µM*	2.6%	-26.6%	-12.2%
Cc1cccc(NC(=O)CSc2nc(NS(=O)(=O)c3ccccc3)cc(=O)[nH]2)c1	?	0.1	0.4%	22.5%	2.8%	-1.9%
CCCN1C(=O)c2cccc3c(N4CCCCC4)ccc(c23)C1=O	7.8%	1.3	34.2%	0.5%	100µM*	?
O=C1CCCN1S(=O)(=O)c1ccccc1	7.0%	0.2	-6.3%	2.6%	3.2%	3.4%
O=C(NCc1ccco1)c1ccc(-c2ccc3nccn3c2)cc1	-10.4%	-0.1	-9.9%	.	1.4%	-15.7%
CCOc1ccc(/C=C2\SC(=S)N(C)C2=O)cc1OC	31.1%	0.4	4.4%	-3.0%	-1.4%	6.0%
CCOc1cc(/C=N/NC(=O)c2ccc3c(c2)OCCO3)cc(Br)c1O	70.8µM*	-2.2	12.2%	-0.5%	8.8%	-4.7%
CNc1snc(C)c1C(=O)OCC(=O)Nc1ccc(C)cc1F	-8.4%	-1.3	-2.9%	.	-7.8%	56.2µM*
CCOc1ccc(N2C(=O)/C(=C/c3ccccc3)N=C2SC)cc1	-14.6%	-0.1	0.7%	0.1%	4.0%	8.0%
CC(=O)N1N=C(c2ccc(Cl)cc2)CC1c1ccco1 (configuration not stated)	5.4%	-0.2	-8.7%	25.1µM*	2.7%	5.6%
CCN(CC)S(=O)(=O)c1ccc(N2CCCCC2)c(NC(=O)/C(C#N)=C/c2ccc(OC)cc2)c1	-17.0%	-0.8	-1.8%	6.8%	-6.1%	-3.9%
Cc1ccc(C(=O)N2CCN(c3ccccc3)CC2)cc1S(=O)(=O)N1CCOCC1	56.2µM*	-1.0	-5.7%	1.0%	2.0%	-7.5%
O=C1C=C(N(CCO)Cc2ccccc2)c2ccccc2C1=O	44.7µM*	-0.9	?	.	23.5%	9.5%
CCCNC(=O)c1onc(CSc2nc3ccccc3[nH]2)c1C(=O)NCCC	-8.7%	-0.6	-19.4%	1.0%	11.6%	-6.9%
COc1cc(S(=O)(=O)Nc2ccccc2C)ccc1Cl	10.3%	-1.4	28.2µM*	7.5%	5.7%	-1.1%
Cc1ccc(NS(=O)(=O)c2cc([N+](=O)[O-])ccc2NNC(=S)Nc2cccc(Cl)c2)c(C)c1	50.1µM*	0.7	50.1µM*	-23.1%	-16.0%	-17.8%
O=C1c2ccccc2C(=O)c2c1cccc2N(CCO)CCO	-20.7%	-0.6	-9.6%	-4.5%	1.8%	3.2%
CCc1ccc(NC(=O)C2CCN(S(C)(=O)=O)CC2)cc1	-5.8%	56.3*	9.0%	5.5%	2.9%	5.5%
O=C(CSc1nnnn1-c1ccc(Cl)c(C(=O)O)c1)NC(c1ccccc1)c1ccccc1	-7.1%	1.1	-9.3%	14.4%	0.7%	-1.9%
CN(CC(=O)Nc1ccc(F)cc1)C(=O)COC(=O)C1CCN(c2ccc(C(F)(F)F)cn2)CC1	-15.8%	-0.5	-17.1%	.	-0.2%	100µM*
CCCC(=O)O[C@@H]1C[C@@H](C)N(C(=O)c2ccccc2)c2ccc(C)cc21	8.2%	-1.5	20µM*	-2.1%	-20.5%	-3.4%
COc1ccc(NC(=O)C2Cc3c(-c4cccc(NC(C)=O)c4)ccnc3O2)cc1 (configuration not stated)	-13.0%	0.4	-4.6%	.	10.8%	-3.4%
COc1ccc(OC)c(N(CC(=O)Nc2cccnc2)S(=O)(=O)c2ccccc2)c1	9.4%	1.4	7.9%[57.1 µM]	5.8%	8.0%	4.1%
Cc1ccc(F)cc1C(=O)N1CCCC(c2cc(C(=O)Nc3ccccc3Cl)no2)C1 (configuration not stated)	-6.8%	-1.1	1.5%	.	15.9%	1.0%
COc1cc(/C=C/C(=O)O)ccc1OS(=O)(=O)c1c(C)c(C)cc(C)c1C	-5.6%	-0.1	-4.2%	.	8.5%	-4.4%
SMILES	EPAC1 antagonist	IL2 activator	EPAC2 antagonist	PKM2 act	EPAC2 agonist	EPAC1 agonist
O=C(/C=C/c1ccccc1)c1c[nH]c2ccccc12	-16.9%	-0.2	3.8%	-9.4%	4.7%	4.6%
C[C@H](O)[C@@H]1CN2CCc3c([nH]c4ccc(-c5ccc6c(c5)OCO6)cc34)[C@@H]2C[C@@H]1N(C)C(=O)NC1CCCCC1	-9.6%	-1.1	6.2%	.	16.4%	-3.6%
O=C(CN1CCN(S(=O)(=O)N2CCCCC2)CC1)Nc1ccc(Cl)c(Cl)c1	-25.2%	-1.8	-13.3%	-1.5%	1.9%	0.1%
CCOc1ccc(S(=O)(=O)N2CCc3cc(OC)c(OC)cc3C2)cc1	?	-0.4	-8.8%	15.8µM*	6.9%	-7.2%
Cc1ccc(NC(=O)C2CCN(S(C)(=O)=O)CC2)cc1	8.3%	-0.3	7.6%	-2.5%	-4.4%	-4.6%
O=C(O)CN1C(=O)/C(=C\c2cccc(OCc3ccccc3F)c2)SC1=S	?	-0.2	89.1µM*	.	-0.1%	5.8%
Cc1ccc(S(=O)(=O)N2[C@@H](c3ccc(Br)cc3)C(C(=O)O)=CC[C@H]2c2ccc(C(C)C)cc2)cc1	56.2µM*	-0.6	?	.	4.6%	3.2%
CCOc1ccccc1NC(=O)C1CCN(c2nc(-c3ccc(OC)cc3)no2)CC1	61.4%	-0.2	1.6%	0.7%	0.2%	112µM*
Cc1cc(C)c2nc(C(F)(F)F)nc(N3CC(C)OC(C)C3)c2c1 (configuration not stated)	-9.3%	-3.4	10µM*	-4.5%	-2.3%	1.6%
COc1nc(-c2ccccc2)ncc1S(=O)(=O)c1ccccc1	?	-0.6	-17.4%	15.8µM*	19.9%	15.5%
Cc1ccc(C(C[N+](=O)[O-])c2c(-c3ccccc3O)[nH][nH]c2=O)cc1 (configuration not stated)	-17.4%	-2.7	11.2µM*	-15.3%	-3.1%	-16.6%
CCOC(=O)c1ccc(NS(=O)(=O)c2c(C)nc3sccn3c2=O)cc1	4.0%	-2.8	6.5%	-5.5%	2.1%	0.4%
